Rows were chosen to be rich in hits. Some 7.3% of all compounds tested hit in one or more screens of this group.
VACV Venus inh – inhibitors of vaccinia virus (Venus reporter); Vaccinia virus Venus reporter expression, fluorescence; Potency, µM (titrated, usually from 36.5 µM), usual class: inhibitors; 330,000 tested, 0.46% active; AID 720580; calls by dose curve; tested in A549 cells; further: nearly all actives have a fitted effect of over 30% in size
FMDV antiviral – antivirals against foot and mouth disease virus; AID 1159524; FMDV antiviral cell-based qHTS; Potency, µM (top dose mostly 57.9 µM), most hits filed as inhibitors; 410,000 tested, 1.2% active; calls by dose curve; tested in HEK293T cells; further: read-out not given here; nearly all actives have a fitted effect of over 45% in size
HCMV antiviral – blocks human cytomegalovirus replication | activity change, negative = inhibition, % at 57.5 µM | HFF cells, HCMV-luciferase reporter, 72 h; active compounds read low | 410,000 tested, 4.5% active; in the data active means activity change below about -60%; inconclusive means no clear call, values can overlap the other calls; inactive means above about -39%
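Two compound doses tested in HFFs infected with HCMV-luciferase, MOI 1 PFU/cell, 72 h at 37C. Lysate luminescence read with OneGlo; data normalized against buffer-only and 10uM Salinomycin inhibitor controls.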
HCV inhibitor – inhibitors of hepatitis C virus infection | Potency, µM (highest dose often 41.8 µM), most hits filed as inhibitors | Huh7.5.1 HCVcc-Cre infection, luciferase reporter, 44 h | 340,000 tested, 3.4% active | AID 651820; active means well fitted inhibition curve with a large enough effect; inconclusive means small, poorly fitted or top-dose-only effect, or another doubt; inactive means no such curve, though single readings can be large or run the other way
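Antiviral activity was scored by luciferase reporter output from cells infected with HCVcc-Cre (~0.5 moi) in presence of compound, 44 h infection period, cells seeded 1,000/well 4 h prior.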
VACV mCherry inh – inhibitors of vaccinia virus infection (mCherry reporter signal) | Vaccinia virus mCherry reporter infection, fluorescence | Potency, µM (series often up to 36.5 µM), hits mostly inhibitors | 310,000 tested, 0.63% active | AID 720579; calls by dose curve; tested in A549 cells; further: nearly all actives have a fitted effect of over 35% in size
Each line names hits and unclear results; the compound was inactive in the other large screens; ! = not active in a repeat.

COc1ccc(C2=C/C(=C\c3cccc(OC(C)=O)c3)C(=O)O2)cc1	HCMV antiviral -65 (no result: VACV Venus inh, VACV mCherry inh)
Cc1nnc(N2CCN(c3ccccc3)CC2)c2c1nnn2Cc1ccc(F)cc1	FMDV antiviral inconclusive (no result: HCV inhibitor)
CC(C)Oc1ccc(CNC(=O)c2ccc(NC(=O)N3CCSc4ncccc43)cc2)cc1	HCMV antiviral inconclusive (no result: HCV inhibitor)
Cc1ccc(Cl)cc1NC(=O)COC(=O)c1ccccc1O	none (no result: VACV Venus inh, VACV mCherry inh)
O=C1CCN(Cc2ccc(O)cc2)CCN1CCO	HCMV antiviral -68!
COc1cc(NC(=O)CCc2c(C)nc3nc(-c4cc(OC)cc(OC)c4)nn3c2C)cc(OC)c1	none (no result: HCV inhibitor)
Cc1ccc(-n2ncc3c2CCCC3NC(=O)CCC2=NNC(=O)CC2)cc1C (stereo unspecified)	none
COc1ccc(/C=C2\SC(=O)N(CCCC(=O)Nc3cc(Cl)ccc3C(=O)O)C2=O)cc1	FMDV antiviral 0.282µM, HCMV antiviral -92.9
O=C1OCC/C1=C\c1ccccc1	none
COc1ccc(C2=NCC(C)n3c2c2ccccc2[n+]3[O-])cc1 (stereo unspecified)	none (no result: VACV Venus inh, FMDV antiviral, HCV inhibitor, VACV mCherry inh)
CCOC(=O)c1cc(C#N)c(N2CCN(C(=O)c3ccccc3)CC2)nc1C(F)(F)F	FMDV antiviral inconclusive
CC(C)(C)c1ccc(-n2ncc3c2CCCC3NC(=O)CCN2CCCCC2=O)cc1 (stereo unspecified)	FMDV antiviral inconclusive, HCMV antiviral -64, HCV inhibitor inconclusive
Cc1ccccc1CN1CC2=C(CCN(Cc3ccccc3)C2=O)N2CCN=C12	HCMV antiviral -99 (no result: HCV inhibitor)
Cc1cc(C)cc(C(=O)C[n+]2cccc(Br)c2)c1	none (no result: FMDV antiviral, HCMV antiviral, HCV inhibitor)
Cc1ccc(CN2C[C@H](Sc3ccccn3)C[C@H]2C(=O)Nc2ccc3sc(C)nc3c2)s1	VACV Venus inh inconclusive (no result: HCMV antiviral, HCV inhibitor)
Cc1cc(Br)ccc1NC(=S)NCCc1ccccc1	HCMV antiviral -66
OCC1OC(n2cnc3c(NO)ncnc32)C(O)C1O (stereo unspecified)	none (no result: FMDV antiviral, HCMV antiviral, HCV inhibitor)
CCc1cc(-c2onc(C)c2-c2cscn2)c(O)cc1OC	FMDV antiviral inconclusive, HCMV antiviral inconclusive, HCV inhibitor inconclusive
CCN(CC)c1cc(C)c2cc(NC(=O)c3cccc(OC)c3)ccc2n1	HCMV antiviral -71 (no result: HCV inhibitor)
CCN(CC)c1ccc2nc3ccc(N)cc3[n+](-c3ccccc3)c2c1	FMDV antiviral inconclusive, HCV inhibitor 5µM (no result: HCMV antiviral)
COc1ccc(CCNC(=O)Cn2cc(S(=O)(=O)Cc3ccccc3F)c3ccccc32)cc1OC	none (no result: HCV inhibitor)
COc1ccccc1C(=O)NNC(=O)c1csc(N2CCOCC2)n1	VACV mCherry inh inconclusive
COC(=O)c1ccc(NC(=O)C(=O)NCC(c2cccnc2)N2CCc3ccccc32)cc1 (stereo unspecified)	FMDV antiviral 11µM (no result: HCV inhibitor)
CCCCn1c(N)c(N(CCOC)C(=O)CSc2n[nH]c(-c3ccc(OC)cc3)n2)c(=O)[nH]c1=O	HCMV antiviral -76.1
Cn1c(=O)n(Cc2ccc(Cl)cc2)c(=O)c2c1nc1n2CCN1Cc1ccco1	FMDV antiviral inconclusive, HCMV antiviral -86, HCV inhibitor 16µM (no result: VACV Venus inh, VACV mCherry inh)
CCN(CC)CCSc1nnc2c3ccccc3n(CCc3ccccc3)c2n1	VACV Venus inh inconclusive, HCMV antiviral -78.9, HCV inhibitor 10µM, VACV mCherry inh inconclusive
CC1CC(C)(C)Nc2ccc(N=O)cc21 (stereo unspecified)	FMDV antiviral inconclusive, HCMV antiviral -60.0, HCV inhibitor inconclusive, VACV mCherry inh inconclusive
Cc1ccccc1-c1cc(Nc2ccc(F)cc2)ncn1	none (no result: HCMV antiviral, HCV inhibitor)
COc1ccc(NC(=O)Cc2ccc(Cl)cc2Cl)cn1	HCMV antiviral -101
O=C(Cn1cnc2onc(-c3ccc(F)cc3)c2c1=O)N1CCN(c2ccc(F)cc2)CC1	none (no result: HCV inhibitor)
Cc1ccc(CNC(=O)C(C(C)C)N2Cc3ccccc3C2=O)cc1 (stereo unspecified)	none (no result: HCV inhibitor)
O=C(c1cc2ccccc2o1)N1CCN(Cc2ccc3c(c2)OCO3)CC1	HCMV antiviral inconclusive, HCV inhibitor inconclusive (no result: VACV Venus inh, VACV mCherry inh)
CSc1nc(C)cc(Nc2c(C)cc(C)cc2C)n1	FMDV antiviral inconclusive (no result: HCV inhibitor)
c1ccc2c(c1)[nH]c1c(N3CCC4(CC3)OCCO4)ncnc12	VACV Venus inh inconclusive, FMDV antiviral inconclusive, HCV inhibitor 7.08µM (no result: HCMV antiviral, VACV mCherry inh)
CCOc1cccc(C(=O)N(Cc2ccc(C)o2)C2CCS(=O)(=O)C2)c1 (stereo unspecified)	none (no result: HCV inhibitor)
COc1ccccc1NC(=S)N(Cc1ccccn1)Cc1ccccc1Cl	HCMV antiviral -63
COc1cccc(/C=N/NC(=O)c2c(-c3ccccc3)noc2C)c1O	VACV Venus inh inconclusive, HCMV antiviral -83, HCV inhibitor inconclusive, VACV mCherry inh 10µM
Cc1ccc(C)c(S(=O)(=O)N2CCN(Cc3ccc(O)c4ncccc34)CC2)c1	VACV Venus inh inconclusive, HCMV antiviral -100, HCV inhibitor inconclusive, VACV mCherry inh inconclusive
O=C(C[N+]1(CCc2ccccc2)CCOCC1)c1ccccc1	none (no result: FMDV antiviral, HCMV antiviral, HCV inhibitor)
CCOC(=O)c1c(C)oc2nc(C)nc(N3CCN(c4ccc(C)cc4C)CC3)c12	none (no result: HCV inhibitor)
CCCCOc1ccc(CC(=O)N(C)OC)cc1	none (no result: FMDV antiviral, HCMV antiviral, HCV inhibitor)
CNC(=S)N/N=C/c1cn(CCOc2ccccc2OC)c2ccccc12	VACV Venus inh 7.1µM, HCV inhibitor inconclusive, VACV mCherry inh 4.5µM
COc1ccccc1C(CNC(=O)c1cccc(S(=O)(=O)N2CCCc3ccccc32)c1)N(C)C (stereo unspecified)	HCV inhibitor inconclusive
CCCS(=O)(=O)c1nc(S(=O)(=O)c2ccc(C)cc2)c(N2CCOCC2)s1	HCMV antiviral -62.6
CCCC(=O)OC[C@H]1CN(C2CCCC2)S(=O)(=O)c2c(Oc3ccc(F)cc3)cccc2O1	none (no result: VACV Venus inh, FMDV antiviral, HCV inhibitor, VACV mCherry inh)
CS(=O)(=O)N1CCN(c2ccc(NC(=O)c3ccc([N+](=O)[O-])o3)cc2)CC1	HCMV antiviral -101, HCV inhibitor inconclusive (no result: VACV Venus inh, VACV mCherry inh)
Cc1cccnc1CCNC(=O)c1ccc(OC2CCN(Cc3ccccn3)CC2)cc1	FMDV antiviral inconclusive
CC(O)(COc1ccccc1)c1ccc2c(c1)CN(Cc1cccnc1)CCO2 (stereo unspecified)	none (no result: HCMV antiviral, HCV inhibitor)
COc1cc(N(C)C)ccc1/C=C1\C=Cc2ccccc21	none (no result: FMDV antiviral, HCMV antiviral, HCV inhibitor)
Clc1ccc(-n2cccc2CN2CCc3nnc(Cc4ccccc4)n3CC2)nc1	none (no result: HCMV antiviral, HCV inhibitor)
O=C(CCCCn1cnc2c(=S)nc[nH]c21)Nc1ccc(C(=O)O)c(O)c1	HCMV antiviral -73
Cc1cc(C(=O)Nc2cccc(-c3nc(CNC(=O)c4cc5ccccc5[nH]4)c(C)o3)c2)c(C)o1	none (no result: HCMV antiviral, HCV inhibitor)
COC(=O)CN1C(=O)C(O)(CC(=O)c2ccc(Br)cc2)c2ccccc21 (stereo unspecified)	HCMV antiviral -62.3
CC(=O)Nc1ccc(S(=O)(=O)N(C)C2CCN(C)CC2)cc1	none
NC(=S)Nc1ccc(Cl)c(Cl)c1	HCMV antiviral -60 (no result: VACV Venus inh, VACV mCherry inh)
COc1c(-c2coc3cc4c(cc3c2=O)CC(O)C(C)(C)O4)ccc2c1C=CC(C)(C)O2 (stereo unspecified)	VACV Venus inh 11µM, FMDV antiviral 2.2µM, VACV mCherry inh 11µM (no result: HCMV antiviral, HCV inhibitor)
CCCc1cc(=O)oc2cc(C)cc(OCC(=O)Nc3cccnc3)c12	HCMV antiviral active, HCV inhibitor inconclusive (no result: VACV Venus inh, VACV mCherry inh)
Oc1c(CN2CCOCC2)ccc2ccccc12	VACV mCherry inh inconclusive
CCC(=O)N1CCc2cc(CNC(=O)c3ccc(F)cc3)ccc21	none (no result: HCV inhibitor)
Oc1ccc(CN2CCc3ccccc3C2)c2cccnc12	HCMV antiviral -99, HCV inhibitor 4µM (no result: VACV Venus inh, VACV mCherry inh)
